# Results as given in the supplement of paper PMC11732987, “Enantioselective OTUD7B fragment discovery through chemoproteomics screening and high-throughput optimisation” (Communications Chemistry, 2025).
# Values without a mark were called inactive.
# Tests used:
# Experiment in all cases: log2 ratio of Biotin-Ahx-Ub-VS probe labelling (fragment/DMSO); higher = less target engagement (more negative = stronger competition), active = hit call of the paper (q ≤ 0.05, log2 ratio ≤ -1)
# Details in all cases: compound concentration: 200 uM; treatment time: 3 h
# OTUD6B = biological target: T1, OTUD6B (UniProt Q8N6M0)
# T1 sequence (whole entry): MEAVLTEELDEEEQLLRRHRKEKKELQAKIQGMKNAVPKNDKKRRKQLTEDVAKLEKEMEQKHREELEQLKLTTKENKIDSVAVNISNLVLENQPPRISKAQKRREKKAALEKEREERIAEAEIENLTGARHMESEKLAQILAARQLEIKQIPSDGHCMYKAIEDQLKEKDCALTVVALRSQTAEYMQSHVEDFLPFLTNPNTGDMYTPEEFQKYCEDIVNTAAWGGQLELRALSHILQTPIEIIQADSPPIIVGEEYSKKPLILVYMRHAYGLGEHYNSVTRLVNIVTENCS
# Summary of the method: (§1)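 Labelling with Biotin-Ahx-Ub-VS (0.5 µM final, 1 h) followed a 3 h triplicate treatment of HEK293T lysate (495 µg per sample, Tris/CHAPS/IGEPAL buffer with protease inhibitors) with fragment at 200 µM or vehicle. Labelled DUBs were NeutrAvidin-enriched, digested with LysC and trypsin, and run by diaPASEF LC-MS/MS. The values, average log2 fragment/vehicle ratios by unpaired t-test, come from global-median-normalised Spectronaut label-free quantities. Proteins with ≥2 unique peptides were used.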
# OTUD7B = biological target: T2, OTUD7B (UniProt Q6GQQ9)
# T2 sequence (whole entry): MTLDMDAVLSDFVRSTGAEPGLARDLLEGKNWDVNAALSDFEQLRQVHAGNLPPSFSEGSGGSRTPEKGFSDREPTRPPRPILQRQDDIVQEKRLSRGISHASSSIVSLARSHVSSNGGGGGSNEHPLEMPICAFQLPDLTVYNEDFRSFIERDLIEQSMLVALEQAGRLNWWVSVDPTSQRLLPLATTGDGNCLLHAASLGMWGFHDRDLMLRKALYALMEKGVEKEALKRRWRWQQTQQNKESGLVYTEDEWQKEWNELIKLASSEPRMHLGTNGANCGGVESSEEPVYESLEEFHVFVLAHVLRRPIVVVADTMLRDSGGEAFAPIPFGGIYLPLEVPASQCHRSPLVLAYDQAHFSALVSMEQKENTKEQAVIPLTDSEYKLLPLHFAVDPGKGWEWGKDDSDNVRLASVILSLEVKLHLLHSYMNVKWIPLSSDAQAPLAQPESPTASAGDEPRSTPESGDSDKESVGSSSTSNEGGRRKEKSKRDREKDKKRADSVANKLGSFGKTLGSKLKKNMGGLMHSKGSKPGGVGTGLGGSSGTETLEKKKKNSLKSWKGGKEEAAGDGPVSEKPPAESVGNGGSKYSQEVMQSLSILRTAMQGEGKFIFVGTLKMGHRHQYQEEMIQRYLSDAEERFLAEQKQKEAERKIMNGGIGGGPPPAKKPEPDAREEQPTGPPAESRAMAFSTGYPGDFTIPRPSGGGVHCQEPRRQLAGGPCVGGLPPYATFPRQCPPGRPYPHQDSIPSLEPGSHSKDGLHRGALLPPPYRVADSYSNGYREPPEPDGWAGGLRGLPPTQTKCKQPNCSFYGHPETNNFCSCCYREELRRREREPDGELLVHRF
# Summary of the method: as §1
# PRPF8 = PRPF8 (UniProt Q6P2Q9)
# Summary of the method: as §1
# PSMD7 = biological target: T3, PSMD7 (UniProt P51665)
# T3 sequence (whole entry): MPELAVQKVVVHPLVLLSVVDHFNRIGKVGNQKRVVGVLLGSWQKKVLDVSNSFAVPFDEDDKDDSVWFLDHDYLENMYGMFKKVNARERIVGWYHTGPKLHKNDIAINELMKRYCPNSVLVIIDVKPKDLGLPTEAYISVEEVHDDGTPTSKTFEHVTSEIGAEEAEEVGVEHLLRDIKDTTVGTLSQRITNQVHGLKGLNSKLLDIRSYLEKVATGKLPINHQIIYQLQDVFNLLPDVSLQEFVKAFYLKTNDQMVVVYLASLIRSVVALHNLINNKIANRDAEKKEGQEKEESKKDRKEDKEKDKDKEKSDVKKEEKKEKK
# Summary of the method: as §1
# UCHL1 = UCHL1 (UniProt P09936)
# Summary of the method: as §1
# UCHL3 = biological target: T4, UCHL3 (UniProt P15374)
# T4 sequence (whole entry): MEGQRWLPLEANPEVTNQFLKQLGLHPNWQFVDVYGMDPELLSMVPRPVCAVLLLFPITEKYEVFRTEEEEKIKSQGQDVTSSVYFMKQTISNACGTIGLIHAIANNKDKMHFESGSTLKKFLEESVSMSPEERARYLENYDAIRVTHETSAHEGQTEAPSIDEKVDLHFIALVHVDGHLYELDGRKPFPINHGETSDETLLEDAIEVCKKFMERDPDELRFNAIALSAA
# Summary of the method: as §1
# UCHL5 = biological target: T5, UCHL5 (UniProt Q9Y5K5)
# T5 sequence (whole entry): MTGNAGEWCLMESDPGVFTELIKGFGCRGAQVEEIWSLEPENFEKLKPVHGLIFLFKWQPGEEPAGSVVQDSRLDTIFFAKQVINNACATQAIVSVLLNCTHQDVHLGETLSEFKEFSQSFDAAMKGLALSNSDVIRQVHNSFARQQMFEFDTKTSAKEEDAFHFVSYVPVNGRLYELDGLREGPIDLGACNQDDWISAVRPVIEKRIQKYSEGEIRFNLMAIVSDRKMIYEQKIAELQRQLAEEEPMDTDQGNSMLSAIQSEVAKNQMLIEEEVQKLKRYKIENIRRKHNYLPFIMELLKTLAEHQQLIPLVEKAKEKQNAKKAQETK
# Summary of the method: as §1
# USP10 = USP10 (UniProt Q14694)
# Summary of the method: as §1
# USP15 = biological target: T6, USP15 (UniProt Q9Y4E8)
# T6 sequence (whole entry): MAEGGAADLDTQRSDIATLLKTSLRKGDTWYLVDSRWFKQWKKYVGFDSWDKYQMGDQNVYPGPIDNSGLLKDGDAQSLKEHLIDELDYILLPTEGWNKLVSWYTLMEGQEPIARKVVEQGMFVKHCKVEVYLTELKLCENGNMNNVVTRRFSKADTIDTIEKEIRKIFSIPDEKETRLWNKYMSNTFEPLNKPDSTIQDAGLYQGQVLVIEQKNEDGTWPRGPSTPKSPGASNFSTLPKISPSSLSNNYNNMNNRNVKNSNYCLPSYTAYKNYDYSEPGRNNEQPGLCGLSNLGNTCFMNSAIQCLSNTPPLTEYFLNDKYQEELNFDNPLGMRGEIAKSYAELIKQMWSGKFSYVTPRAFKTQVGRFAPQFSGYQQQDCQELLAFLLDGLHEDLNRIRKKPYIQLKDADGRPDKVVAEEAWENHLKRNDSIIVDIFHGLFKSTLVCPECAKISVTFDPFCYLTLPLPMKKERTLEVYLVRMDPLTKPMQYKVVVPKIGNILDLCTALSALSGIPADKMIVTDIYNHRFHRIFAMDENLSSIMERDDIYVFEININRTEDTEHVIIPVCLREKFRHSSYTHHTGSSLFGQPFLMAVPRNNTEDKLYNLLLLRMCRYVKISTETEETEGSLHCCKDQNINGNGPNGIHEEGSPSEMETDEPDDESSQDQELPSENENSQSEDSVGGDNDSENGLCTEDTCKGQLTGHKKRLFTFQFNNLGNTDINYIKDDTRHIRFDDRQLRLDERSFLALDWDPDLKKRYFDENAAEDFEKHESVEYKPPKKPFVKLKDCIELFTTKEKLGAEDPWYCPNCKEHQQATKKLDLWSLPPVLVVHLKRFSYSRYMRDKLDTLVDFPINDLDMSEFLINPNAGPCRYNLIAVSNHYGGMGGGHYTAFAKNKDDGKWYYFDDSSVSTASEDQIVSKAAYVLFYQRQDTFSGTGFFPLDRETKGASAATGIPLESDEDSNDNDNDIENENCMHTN
# Summary of the method: as §1
# USP16 = USP16 (UniProt Q9Y5T5)
# Summary of the method: as §1
# Sequence of USP10 (Q14694 whole entry): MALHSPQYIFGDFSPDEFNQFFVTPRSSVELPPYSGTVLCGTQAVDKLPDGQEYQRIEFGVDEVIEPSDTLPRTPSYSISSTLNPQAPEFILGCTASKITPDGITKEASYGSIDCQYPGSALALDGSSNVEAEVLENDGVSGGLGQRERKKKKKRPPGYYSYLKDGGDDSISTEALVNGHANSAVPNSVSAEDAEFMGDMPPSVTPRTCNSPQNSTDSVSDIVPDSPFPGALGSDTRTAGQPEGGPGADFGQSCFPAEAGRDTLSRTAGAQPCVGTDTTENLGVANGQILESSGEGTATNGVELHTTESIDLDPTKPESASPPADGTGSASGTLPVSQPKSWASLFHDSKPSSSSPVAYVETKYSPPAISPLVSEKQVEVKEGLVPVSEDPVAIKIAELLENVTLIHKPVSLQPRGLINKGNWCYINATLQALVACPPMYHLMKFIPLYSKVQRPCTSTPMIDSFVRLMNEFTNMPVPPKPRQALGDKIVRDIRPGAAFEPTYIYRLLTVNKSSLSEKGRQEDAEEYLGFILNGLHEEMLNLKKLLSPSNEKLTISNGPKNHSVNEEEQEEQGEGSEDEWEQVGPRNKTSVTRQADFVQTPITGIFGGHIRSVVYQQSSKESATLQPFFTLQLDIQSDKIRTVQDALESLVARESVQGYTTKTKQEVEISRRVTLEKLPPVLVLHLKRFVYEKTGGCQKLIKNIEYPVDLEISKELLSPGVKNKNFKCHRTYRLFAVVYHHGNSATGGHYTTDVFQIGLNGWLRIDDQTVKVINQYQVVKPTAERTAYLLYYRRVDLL
# Sequence of UCHL1 (P09936 whole entry, looked up): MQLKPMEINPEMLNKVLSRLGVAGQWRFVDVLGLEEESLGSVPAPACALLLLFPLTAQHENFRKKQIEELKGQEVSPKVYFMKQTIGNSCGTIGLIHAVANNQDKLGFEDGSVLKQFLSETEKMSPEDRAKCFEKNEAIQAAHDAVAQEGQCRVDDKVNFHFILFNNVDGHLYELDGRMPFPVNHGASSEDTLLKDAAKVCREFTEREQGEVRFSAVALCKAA
# Sequence of USP16 (Q9Y5T5 whole entry, looked up): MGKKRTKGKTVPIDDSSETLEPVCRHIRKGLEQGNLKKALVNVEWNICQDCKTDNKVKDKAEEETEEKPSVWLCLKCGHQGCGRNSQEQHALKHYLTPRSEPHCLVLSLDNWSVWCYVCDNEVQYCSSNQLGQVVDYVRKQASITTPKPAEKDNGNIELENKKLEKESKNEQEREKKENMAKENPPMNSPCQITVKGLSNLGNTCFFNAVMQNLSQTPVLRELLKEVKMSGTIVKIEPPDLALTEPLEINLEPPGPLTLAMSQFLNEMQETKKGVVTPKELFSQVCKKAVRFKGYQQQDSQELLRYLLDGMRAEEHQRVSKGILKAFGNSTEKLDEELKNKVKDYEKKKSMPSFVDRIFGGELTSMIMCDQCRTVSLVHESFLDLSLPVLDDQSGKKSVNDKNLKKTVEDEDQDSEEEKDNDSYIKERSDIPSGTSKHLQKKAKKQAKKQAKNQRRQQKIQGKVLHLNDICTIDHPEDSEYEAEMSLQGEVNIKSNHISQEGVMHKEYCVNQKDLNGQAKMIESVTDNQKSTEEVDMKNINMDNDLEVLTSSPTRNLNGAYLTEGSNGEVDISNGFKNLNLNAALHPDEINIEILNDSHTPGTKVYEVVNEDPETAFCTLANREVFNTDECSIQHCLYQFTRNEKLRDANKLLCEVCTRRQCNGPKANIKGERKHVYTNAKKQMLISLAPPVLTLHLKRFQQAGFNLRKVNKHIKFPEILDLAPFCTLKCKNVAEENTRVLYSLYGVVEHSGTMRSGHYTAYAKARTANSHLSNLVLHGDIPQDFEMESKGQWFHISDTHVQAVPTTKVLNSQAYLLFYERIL
structure (smiles),measurement,setting,value
Cc1c(NC(=O)CCl)c(=O)n(-c2ccccc2)n1C,log2 ratio of Biotin-Ahx-Ub-VS probe labelling,OTUD6B,-0.0267
same,log2 ratio of Biotin-Ahx-Ub-VS probe labelling,OTUD7B,-0.0828
same,log2 ratio of Biotin-Ahx-Ub-VS probe labelling,PRPF8,0.192
same,log2 ratio of Biotin-Ahx-Ub-VS probe labelling,PSMD7,-0.0588
same,log2 ratio of Biotin-Ahx-Ub-VS probe labelling,UCHL1,-1.04 (active)
same,log2 ratio of Biotin-Ahx-Ub-VS probe labelling,UCHL3,0.0974
same,log2 ratio of Biotin-Ahx-Ub-VS probe labelling,UCHL5,-0.143
same,log2 ratio of Biotin-Ahx-Ub-VS probe labelling,USP10,-0.099
same,log2 ratio of Biotin-Ahx-Ub-VS probe labelling,USP15,-0.102
same,log2 ratio of Biotin-Ahx-Ub-VS probe labelling,USP16,-0.462
